Results reported in PubChem BioAssay.
For some of these results: Potency and affinity values are given separately. Active and inactive are the calls of the source. Unless noted, no rule for the calls is given here.

What was measured:
[1] = antimalarial activity against Dd2 strain (AID 2302;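 active = growth inhibition above 50% at the single 2 µM test dose, taken to imply half-maximal potency below 2 µM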;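 also: 0% = DMSO untreated growth and 100% = chloroquine plus artemisinin killed control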); settings: P. falciparum Dd2 in RBCs, LDH growth readout, 72 h; at 2 µM; hits give high values
[2] = HepG2 cytotoxicity, primary screen, cytotoxicity control for P. falciparum antimalarial project, cell-based, ATP luminescence (AID 2303;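 active = inhibition above 50%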;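 also: 0% = DMSO wells and 100% = digitonin-killed cells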); settings: HepG2 viability, 24-48 h, at 10 µM, hits give high values
[3] = target: L-lactate dehydrogenase (Plasmodium falciparum (isolate CDC / Honduras)) (UniProt Q27743); assay: PfLDH activity inhibition – cell lysate, 3D7 strain, counter-screen for P. falciparum growth inhibition project (AID 2304);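 also: 0% = vehicle and 100% = reference inhibitor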; settings: P. falciparum 3D7 crude extract, LDH APAD/NBT absorbance; at 2 µM; hits give high values
[4] = inhibition of 3D7 malaria parasite growth – strain 3D7 (AID 2306);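 also: 0% = DMSO wells and 100% = chloroquine plus artemisinin control wells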; settings: P. falciparum 3D7 erythrocytic growth, LDH absorbance, 72 h; at 2 µM; hits give high values
[5] = target: Calcium-dependent protein kinase 1 (Plasmodium falciparum (isolate 3D7)) (UniProt P62344); assay: PfCDPK1 kinase inhibitors, biochemical, TCAMS library (AID 1159585; cut-off not given, nearly all actives have IC50 up to about 0.98 µM;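 also: inhibitors leave more ATP so luminescence rises with inhibition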); settings: recombinant PfCDPK1, Kinase-Glo ATP depletion luminescence
[6] = target: Plasmodium falciparum protein kinase 6 (PK6, PF3D7_1337100) (UniProt Q8IDW1); assay: PfPK6 kinase inhibitors, biochemical, TCAMS library (AID 1159586); settings: recombinant PfPK6, Kinase-Glo ATP depletion luminescence
[7] = target: Protein kinase 7 (PK7), Plasmodium falciparum 3D7 (PF3D7_0213400) (UniProt Q7YTF7); assay: inhibition of Plasmodium PK7 catalytic activity – biochemical, TCAMS antimalarial set, Kinase-Glo luminescence (AID 1159587); settings: recombinant PfPK7, Kinase-Glo ATP depletion luminescence
[8] = target: Calcium-dependent protein kinase 4 (Plasmodium falciparum (isolate 3D7)) (UniProt Q8IBS5); assay: PfCDPK4 kinase inhibitors, biochemical, TCAMS library (AID 1159588; cut-off not given, nearly all actives have IC50 up to about 0.91 µM); settings: recombinant PfCDPK4, Kinase-Glo ATP depletion luminescence
Sequence of Calcium-dependent protein kinase 4 (Plasmodium falciparum (isolate 3D7)) (Q8IBS5 whole entry, looked up): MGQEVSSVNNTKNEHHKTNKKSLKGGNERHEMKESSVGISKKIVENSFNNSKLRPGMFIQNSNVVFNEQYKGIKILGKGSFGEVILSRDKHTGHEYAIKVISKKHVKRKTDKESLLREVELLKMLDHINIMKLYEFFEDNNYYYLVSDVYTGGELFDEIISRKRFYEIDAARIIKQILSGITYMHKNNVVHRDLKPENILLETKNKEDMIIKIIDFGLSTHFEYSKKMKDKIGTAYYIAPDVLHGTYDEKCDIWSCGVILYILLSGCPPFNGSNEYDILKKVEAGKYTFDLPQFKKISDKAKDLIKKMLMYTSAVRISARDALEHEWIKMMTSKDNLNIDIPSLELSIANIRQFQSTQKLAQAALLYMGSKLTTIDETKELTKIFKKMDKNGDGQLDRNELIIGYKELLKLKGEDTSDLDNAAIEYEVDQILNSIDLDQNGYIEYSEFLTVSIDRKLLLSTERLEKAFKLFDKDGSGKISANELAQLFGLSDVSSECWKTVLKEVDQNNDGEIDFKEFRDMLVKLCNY

Sequence of Plasmodium falciparum protein kinase 6 (PK6, PF3D7_1337100) (Q8IDW1 1-305): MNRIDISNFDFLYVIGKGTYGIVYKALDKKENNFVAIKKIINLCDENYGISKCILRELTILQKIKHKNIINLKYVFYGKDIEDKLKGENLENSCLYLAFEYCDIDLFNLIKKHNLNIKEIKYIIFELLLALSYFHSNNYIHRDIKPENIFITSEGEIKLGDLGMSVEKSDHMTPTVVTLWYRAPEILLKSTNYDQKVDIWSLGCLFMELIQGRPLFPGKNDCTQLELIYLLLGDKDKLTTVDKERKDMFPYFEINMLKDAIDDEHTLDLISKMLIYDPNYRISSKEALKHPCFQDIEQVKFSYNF
Sequence of L-lactate dehydrogenase (Plasmodium falciparum (isolate CDC / Honduras)) (Q27743 whole entry, looked up): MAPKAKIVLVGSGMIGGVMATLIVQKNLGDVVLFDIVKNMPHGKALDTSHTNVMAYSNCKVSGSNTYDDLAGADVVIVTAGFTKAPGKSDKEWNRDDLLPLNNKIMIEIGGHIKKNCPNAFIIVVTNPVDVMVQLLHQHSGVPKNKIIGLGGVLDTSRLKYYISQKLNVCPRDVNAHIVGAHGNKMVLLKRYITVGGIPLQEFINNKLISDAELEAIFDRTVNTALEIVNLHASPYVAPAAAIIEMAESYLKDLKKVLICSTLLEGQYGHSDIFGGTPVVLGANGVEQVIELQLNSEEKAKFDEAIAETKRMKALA
Sequence of Calcium-dependent protein kinase 1 (Plasmodium falciparum (isolate 3D7)) (P62344 whole entry, looked up): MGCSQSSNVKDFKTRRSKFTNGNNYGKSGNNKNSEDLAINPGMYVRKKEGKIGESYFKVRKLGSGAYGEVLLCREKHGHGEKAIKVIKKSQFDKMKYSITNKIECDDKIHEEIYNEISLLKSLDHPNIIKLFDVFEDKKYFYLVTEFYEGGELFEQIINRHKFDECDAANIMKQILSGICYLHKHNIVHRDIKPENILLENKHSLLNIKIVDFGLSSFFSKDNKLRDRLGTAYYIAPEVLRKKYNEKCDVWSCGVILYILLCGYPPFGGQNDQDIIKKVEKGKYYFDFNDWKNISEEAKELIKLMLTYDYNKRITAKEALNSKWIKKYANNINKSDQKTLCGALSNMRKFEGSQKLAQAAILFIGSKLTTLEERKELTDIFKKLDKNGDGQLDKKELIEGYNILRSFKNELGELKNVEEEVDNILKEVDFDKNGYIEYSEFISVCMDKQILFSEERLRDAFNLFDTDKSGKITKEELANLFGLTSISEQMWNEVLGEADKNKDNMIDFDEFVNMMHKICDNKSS
Sequence of Protein kinase 7 (PK7), Plasmodium falciparum 3D7 (PF3D7_0213400) (Q7YTF7 1-343): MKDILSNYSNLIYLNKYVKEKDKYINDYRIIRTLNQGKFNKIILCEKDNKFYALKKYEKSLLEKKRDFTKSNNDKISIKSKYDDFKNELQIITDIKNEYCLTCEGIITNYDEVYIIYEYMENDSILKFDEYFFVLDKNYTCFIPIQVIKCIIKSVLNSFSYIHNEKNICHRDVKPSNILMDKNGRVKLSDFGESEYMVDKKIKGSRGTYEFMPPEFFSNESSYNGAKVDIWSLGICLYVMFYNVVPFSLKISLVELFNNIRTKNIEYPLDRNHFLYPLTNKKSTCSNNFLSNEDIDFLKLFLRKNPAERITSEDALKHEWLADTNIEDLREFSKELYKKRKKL

O=C(NC1CCN(CCN2CCC(c3c[nH]c4ccccc34)CC2)CC1)c1ccc(-c2ccc(C(F)(F)F)cc2)cc1
active: growth inhibition [1] 100% | inhibition [2] 100% | growth inhibition [4] 99%
inactive: inhibition [3] 4% | outcome [5] | outcome [6] | outcome [7] | outcome [8]

Cc1cc(N[C@@H](Cc2ccccc2)C(=O)NCc2cccs2)nc(NCCOc2ccccc2)n1
active: growth inhibition [4] 93%
inactive: growth inhibition [1] 31% | inhibition [2] 2% | inhibition [3] -3% | outcome [5] | outcome [6] | outcome [7] | outcome [8]

COc1ccc(-c2nccc(NC(N)=NCc3ccccc3)n2)cc1
inactive: growth inhibition [1] 21% | inhibition [2] 27% | inhibition [3] 1% | outcome [5] | outcome [6] | outcome [7] | outcome [8]
active: growth inhibition [4] 83%

CC(C)(C)c1ccc(-c2cc3c(ccc4nc(N)nc(N)c43)[nH]2)cc1
active: growth inhibition [1] 100% | inhibition [2] 100% | growth inhibition [4] 101%
inactive: inhibition [3] 5% | outcome [5] | outcome [6] | outcome [7] | outcome [8]

COc1cc(CCON2C(N)=NC(N)=NC2(C)C)cc(OC)c1OC
inactive: inhibition [3] -1% | outcome [5] | outcome [6] | outcome [7] | outcome [8]
active: growth inhibition [1] 95% | inhibition [2] 59% | growth inhibition [4] 93%

Nc1ccnc2ccc(NC(=O)CCCCCc3ccccc3)cc12
active: growth inhibition [4] 96%
inactive: growth inhibition [1] 30% | inhibition [2] 47% | inhibition [3] 3% | outcome [5] | outcome [6] | outcome [7] | outcome [8]

CCC(=O)Nc1cc(=O)[nH]c2nc(-c3ccc(Cl)cc3)nn12
inactive: inhibition [2] 3% | inhibition [3] -11% | outcome [5] | outcome [6] | outcome [7] | outcome [8]
active: growth inhibition [1] 62% | growth inhibition [4] 84%

CN1CCCN(Cc2ccc(-c3ccc(NC(=O)c4cccc(C#N)c4)cc3)cc2)CC1
active: growth inhibition [1] 67% | growth inhibition [4] 97%
inactive: inhibition [2] 46% | inhibition [3] -8% | outcome [5] | outcome [6] | outcome [7] | outcome [8]

C=CCn1c(Sc2ccc(C#N)c([N+](=O)[O-])c2)nnc1-c1cccc(Cl)c1
active: growth inhibition [1] 54% | growth inhibition [4] 97%
inactive: inhibition [2] 41% | inhibition [3] -1% | outcome [5] | outcome [6] | outcome [7] | outcome [8]

NC(N)=NC(=O)Nc1cc(Cl)c(Cl)c(Br)c1
inactive: inhibition [2] 16% | inhibition [3] -2% | outcome [5] | outcome [6] | outcome [7] | outcome [8]
active: growth inhibition [1] 99% | growth inhibition [4] 99%

CCN(CCO)CCc1cccc(Nc2nccc(-c3c(-c4ccc(NC(=O)N(CC)CC)cc4)nn4ccccc34)n2)c1
active: growth inhibition [1] 95% | growth inhibition [4] 101%
inactive: inhibition [2] 46% | inhibition [3] 2% | outcome [5] | outcome [6] | outcome [7] | outcome [8]

CN(C)S(=O)(=O)c1ccc(C(=O)N(c2nc(-c3ccccc3)cs2)C2CCCCC2)cc1
active: growth inhibition [4] 98%
inactive: growth inhibition [1] 46% | inhibition [2] 7% | inhibition [3] -3% | outcome [5] | outcome [6] | outcome [7] | outcome [8]

COc1ccc2nc(C)cc(Nc3ccc(Oc4ccc(Br)c5ccccc45)c(Cl)c3)c2c1
inactive: inhibition [3] -3% | outcome [5] | outcome [6] | outcome [7] | outcome [8]
active: growth inhibition [1] 101% | inhibition [2] 100% | growth inhibition [4] 100%

FC(F)(F)c1ccc2nc(-c3cccc(-c4cccc(CNCCc5ccncc5)c4)c3)[nH]c2c1
inactive: inhibition [2] 31% | inhibition [3] -8% | outcome [5] | outcome [6] | outcome [7] | outcome [8]
active: growth inhibition [1] 97% | growth inhibition [4] 99%

c1ccc2c(Nc3ccc(Cc4ccc(Nc5c6ccccc6nc6ccccc56)cc4)cc3)c3ccccc3nc2c1
inactive: inhibition [3] 7% | outcome [5] | outcome [6] | outcome [7] | outcome [8]
active: growth inhibition [1] 101% | inhibition [2] 93% | growth inhibition [4] 101%

O=C(Nc1ccc(C(=O)N(Cc2ccc3c(c2)OCO3)C2CCCC2)cc1)c1cccs1
inactive: inhibition [2] 14% | inhibition [3] 4% | outcome [5] | outcome [6] | outcome [7] | outcome [8]
active: growth inhibition [1] 95% | growth inhibition [4] 97%

COc1cc(CS(C)(=O)=O)ccc1Nc1nccc(-c2c(-c3cccc(NC(=O)c4c(F)cccc4F)c3)nn3ccccc23)n1
inactive: inhibition [2] 46% | inhibition [3] 3% | outcome [5] | outcome [6] | outcome [7] | outcome [8]
active: growth inhibition [1] 71% | growth inhibition [4] 92%

CCCNC(=O)C1Cc2c([nH]c3cc(Br)ccc23)C2(CCN(CCc3ccccc3)CC2)N1 (stereo not drawn)
inactive: growth inhibition [1] 26% | inhibition [2] 15% | inhibition [3] -1% | outcome [5] | outcome [6] | outcome [7] | outcome [8]
active: growth inhibition [4] 92%

N#Cc1ccc2c(c1)CCN(CCC1CCC(NC(=O)/C=C/c3cccc4ccccc34)CC1)CC2 (stereo not drawn)
active: growth inhibition [4] 96%
inactive: growth inhibition [1] 12% | inhibition [2] 16% | inhibition [3] -6% | outcome [5] | outcome [6] | outcome [7] | outcome [8]

Oc1ccc2ncnc(Nc3ccc(OCc4cccc(F)c4)c(Cl)c3)c2c1
active: growth inhibition [4] 100%
inactive: growth inhibition [1] 30% | inhibition [2] 24% | inhibition [3] 2% | outcome [5] | outcome [6] | outcome [7] | outcome [8]

Cc1ccc(OCC2CCN(c3ncc(C(=O)NCCCN4CCCC4=O)cc3Cl)CC2)cc1
inactive: inhibition [2] 7% | inhibition [3] 0% | outcome [5] | outcome [6] | outcome [7] | outcome [8]
active: growth inhibition [1] 71% | growth inhibition [4] 94%

CCOc1ccc(Nc2cc(C)nc(Nc3ccc(OCC)cc3)n2)cc1
inactive: growth inhibition [1] 49% | inhibition [2] 3% | inhibition [3] 8% | outcome [5] | outcome [6] | outcome [7] | outcome [8]
active: growth inhibition [4] 101%

COc1ccccc1CNC(=O)C(=O)Nc1c(-c2ccccc2)[nH]c2ccccc12
active: growth inhibition [1] 91% | growth inhibition [4] 99%
inactive: inhibition [2] 0% | inhibition [3] -2% | outcome [5] | outcome [6] | outcome [7] | outcome [8]

NC(=O)c1ccccc1OCC(=O)Nc1cccc(-c2ccc(-c3nc4ccccc4[nH]3)cc2)c1
active: inhibition [2] 66% | growth inhibition [4] 95%
inactive: growth inhibition [1] 46% | inhibition [3] 4% | outcome [5] | outcome [6] | outcome [7] | outcome [8]

COc1ccc(-c2cccc(NC(=O)c3ccc(C#N)cc3)c2)cc1CN(C)CCN(C)C
active: growth inhibition [4] 90%
inactive: growth inhibition [1] 18% | inhibition [2] 14% | inhibition [3] 3% | outcome [5] | outcome [6] | outcome [7] | outcome [8]

Cc1cc(N2CCCC2=O)ccc1-c1ccc(C(=O)N2CCC(Oc3cccc(Cl)c3)CC2)cc1
active: growth inhibition [1] 98% | growth inhibition [4] 99%
inactive: inhibition [2] 34% | inhibition [3] -3% | outcome [5] | outcome [6] | outcome [7] | outcome [8]

COc1ccc(S(=O)(=O)NCCCC2CCN(CCCCCNC(=O)C=Cc3ccc(Cl)c(Cl)c3)CC2)cc1
active: growth inhibition [4] 85%
inactive: growth inhibition [1] 12% | inhibition [2] 24% | inhibition [3] 0% | outcome [5] | outcome [6] | outcome [7] | outcome [8]

CCc1cn(CCCOC)c2ccc(C(=O)N[C@@H](Cc3ccccc3)[C@H](O)CNCc3cccc(C(F)(F)F)c3)cc12
inactive: inhibition [2] 8% | inhibition [3] -4% | outcome [5] | outcome [6] | outcome [7] | outcome [8]
active: growth inhibition [1] 78% | growth inhibition [4] 93%

O=c1c(Br)ccccc1Br
active: inhibition [2] 98% | growth inhibition [4] 94%
inactive: growth inhibition [1] 41% | inhibition [3] 0% | outcome [5] | outcome [6] | outcome [7] | outcome [8]

CNc1ccc(CNCc2cccc(-c3ccc(-c4nc5c(C)cccc5[nH]4)cc3)c2)cc1
active: growth inhibition [1] 83% | growth inhibition [4] 102%
inactive: inhibition [2] 26% | inhibition [3] -4% | outcome [5] | outcome [6] | outcome [7] | outcome [8]

O=C(/C=C/c1ccc(Cl)c(Cl)c1)NCCCCCN1CCC(CCNC(=O)/C=C/c2ccccc2F)CC1
active: growth inhibition [4] 94%
inactive: growth inhibition [1] 1% | inhibition [2] 47% | inhibition [3] -2% | outcome [5] | outcome [6] | outcome [7] | outcome [8]

COc1ccc2nccc([C@@H](O)CN3CCC(NC(=O)c4cc5c(Cl)cc(Cl)cc5[nH]4)CC3)c2c1
inactive: inhibition [2] 22% | inhibition [3] -3% | outcome [5] | outcome [6] | outcome [7] | outcome [8]
active: growth inhibition [1] 98% | growth inhibition [4] 100%

Cc1ccc2c(NN=Cc3cccc(Cl)c3)cc(C)nc2c1
inactive: inhibition [3] -2% | outcome [5] | outcome [6] | outcome [7] | outcome [8]
active: growth inhibition [1] 52% | inhibition [2] 50% | growth inhibition [4] 96%

Clc1ccc(-c2[nH]c3ccccc3c2CN2CCC(N3CCCCC3)CC2)cc1
inactive: growth inhibition [1] 15% | inhibition [2] 5% | inhibition [3] 5% | outcome [5] | outcome [6] | outcome [7] | outcome [8]
active: growth inhibition [4] 93%

CC(C)COc1ccc(Cl)cc1Cc1ccc(-c2nc3ccc(Br)cc3[nH]2)o1
active: growth inhibition [1] 75% | growth inhibition [4] 80%
inactive: inhibition [2] 19% | inhibition [3] -3% | outcome [5] | outcome [6] | outcome [7] | outcome [8]

NC1CCN(CCc2ccc(NS(=O)(=O)c3cccc4ccccc34)cc2)CC1
active: growth inhibition [4] 94%
inactive: growth inhibition [1] 4% | inhibition [2] 21% | inhibition [3] 4% | outcome [5] | outcome [6] | outcome [7] | outcome [8]

Cc1nc(C)n(CC(=O)Nc2cccc(-c3cccc(-c4nc5ccc(C(F)(F)F)cc5[nH]4)c3)c2)n1
inactive: inhibition [3] -6% | outcome [5] | outcome [6] | outcome [7] | outcome [8]
active: growth inhibition [1] 96% | inhibition [2] 62% | growth inhibition [4] 100%

CN1CCCN(c2ccnc3cc4c(cc23)N(C(=O)c2ccc(Cl)cc2)CC4)CC1
inactive: growth inhibition [1] 0% | inhibition [2] 0% | inhibition [3] 4% | outcome [5] | outcome [6] | outcome [7] | outcome [8]
active: growth inhibition [4] 100%

NCc1cccc(-c2ccccc2CNC2CCN(Cc3ccccc3)CC2)c1
active: growth inhibition [4] 94%
inactive: growth inhibition [1] 4% | inhibition [2] -3% | inhibition [3] -2% | outcome [5] | outcome [6] | outcome [7] | outcome [8]

CCCCOc1cc(OC)c2ccccc2c1CCNCCCCNCCc1c(OCCCC)cc(OC)c2ccccc12
active: growth inhibition [1] 82% | inhibition [2] 100% | growth inhibition [4] 82%
inactive: inhibition [3] -6% | outcome [5] | outcome [6] | outcome [7] | outcome [8]

C=C[C@]1(C)C[C@@H](OC(=O)CS[C@H]2CN3CC[C@H]2C3)[C@@]2(C)C3C(=O)CC[C@@]3(CC[C@H]2C)[C@@H](C)[C@@H]1O (stereo partly drawn)
active: growth inhibition [1] 75% | growth inhibition [4] 91%
inactive: inhibition [2] 18% | inhibition [3] 4% | outcome [5] | outcome [6] | outcome [7] | outcome [8]
